Data from PubChem BioAssay (Tox21).
“And” between values parts separate entries of the source, which are not always exact repeats. Equal entries are not always repeated. Results filed as inconclusive are left out. Where a call stands in place of a potency, no number is given. Some structures have more than one record in an assay (separate samples or runs), and their calls can disagree. The source made the active and inactive calls. Unless noted, the call rests on the fitted dose curve; in most records, active means well fitted curve in the direction sought with a large enough effect in the repeat runs; inconclusive means weak or mixed curves; inactive means no such curve, though single readings can be large; an effect the other way counts as inactive or inconclusive.

How the values were obtained:
[1] = qHTS assay to test for compound auto fluorescence at 535 nm (green) in HEK293 cells (AID 720680)
[2] = qHTS assay to test for compound auto fluorescence at 460 nm (blue) in HEK293 cell free culture (AID 720681)
Method in brief: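 Test compounds were pinned into cell-free culture medium (DMEM with 10% FBS) and fluorescence was read directly at Ex/Em 405/460 nm. Signals were expressed as fluorescence equivalents of triamterene, with DMSO vehicle as control.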

[3] = qHTS assay to test for compound auto fluorescence at 535 nm (green) in HEK293 cell free culture (AID 720682)
Method in brief: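 Using fluorescein as calibrant, autofluorescence was quantified at 485/535 nm in cell-free DMEM containing 10% FBS after pintool addition of compound or vehicle.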

[4] = qHTS assay to test for compound auto fluorescence at 590 nm (red) in HEK293 cell free culture (AID 720683)
Method in brief: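 Tox21 10K library compounds were pinned into cell-free DMEM with 10% FBS and fluorescence was read at excitation 540 nm. Activity is expressed as Rose Bengal sodium equivalency.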

[5] = qHTS assay to test for compound auto fluorescence at 460 nm (blue) in HepG2 cell free culture (AID 720685)
Method in brief: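 Compound (23 nL) or DMSO pinned into cell-free MEM with 10% FBS; blue fluorescence read at 405/460 nm excitation/emission, expressed as auto-fluorescence equivalency to triamterene.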

[6] = qHTS assay to test for compound auto fluorescence at 535 nm (green) in HepG2 cell free culture (AID 720686)
[7] = qHTS assay to test for compound auto fluorescence at 460 nm (blue) in HepG2 cells (AID 720687)
Method in brief: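 Cells (2,000/well in MEM with 10% FBS) attached overnight at 37 C, then were exposed to compound or DMSO for 1 hr at 37 C, 5% CO2. Fluorescence read at Ex/Em 405/460 nm, expressed as triamterene-equivalent signal.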

[8] = qHTS assay to identify small molecule antagonists of the glucocorticoid receptor (GR) signaling pathway - cell viability counter screen (AID 720693); further: nearly all actives have a fitted effect of over 55% in size
[9] = qHTS assay for identifying genotoxic compounds that show differential cytotoxicity against isogenic chicken DT40 cell lines with known DNA damage response pathways - wild type cell line (AID 743012); further: nearly all actives have a fitted effect of over 60% in size; further: potency means the concentration at half of the fitted maximal effect
Method in brief: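 Wild type DT40, 300 cells/well, ~0.5 h settle at 37 C/5% CO2; compounds in DMSO added by pintool; 40 h at 37 C/5% CO2; CellTiter-Glo, 30 min RT; luminescence.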

[10] = qHTS assay for identifying genotoxic compounds that show differential cytotoxicity against isogenic chicken DT40 cell lines with known DNA damage response pathways - Rev3 mutant cell line (AID 743014); further: nearly all actives have a fitted effect of over 55% in size; further: potency means the concentration at half of the fitted maximal effect
[11] = qHTS assay for identifying genotoxic compounds that show differential cytotoxicity against isogenic chicken DT40 cell lines with known DNA damage response pathways - Rad54/Ku70 mutant cell line (AID 743015); further: nearly all actives have a fitted effect of over 60% in size; further: potency means the concentration at half of the fitted maximal effect
[12] = qHTS assay to identify small molecule antagonists of the androgen receptor (AR) signaling pathway - cell viability counter screen (AID 743033; further: nearly all actives have a fitted effect of over 45% in size; further: potency means the concentration at half of the fitted maximal effect)
[13] = qHTS assay to identify small molecule antagonists of the androgen receptor (AR) signaling pathway using the MDA cell line - cell viability counter screen (AID 743041; further: nearly all actives have a fitted effect of over 45% in size)
Method in brief: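 Viability counter screen run alongside the AR antagonist reporter: cells seeded 5 h before compound, R1881 added, 16 h incubation at 37C without CO2, fluorescent CellTiter-Fluor signal quantified.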

[14] = biological target: Glucocorticoid receptor (Homo sapiens) (UniProt P04150); experiment: qHTS assay to identify small molecule agonists of the glucocorticoid receptor (GR) signaling pathway (AID 720691; active means well fitted activation curve with a large enough effect in the signal ratio in the repeat runs, not every such curve was filed as active; the % refers to the signal ratio)
Method in brief: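 Fluorescence intensity from LiveBLAzer B/G FRET substrate (2 h, room temperature) reports beta-lactamase expression driven by the glucocorticoid response element in GR-bla HeLa cells after 18 h compound exposure at 37 C.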

[15] = biological target: Glucocorticoid receptor (Homo sapiens) (UniProt P04150); experiment: qHTS assay to identify small molecule antagonists of the glucocorticoid receptor (GR) signaling pathway (AID 720692; active means well fitted inhibition curve with a large enough effect in the signal ratio in the repeat runs, not every such curve was filed as active; the % refers to the signal ratio; further: potency means the concentration at half of the fitted maximal effect)
Method in brief: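 HeLa GR-bla cells; cmpd + dex 5 nM final, 18 h 37 C; LiveBLAzer B/G FRET substrate 2 h RT; fluorescence intensity read. Antagonist mode, qHTS.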

[16] = biological target: Androgen receptor (Homo sapiens) (UniProt P10275); experiment: qHTS assay to identify small molecule antagonists of the androgen receptor (AR) signaling pathway (AID 743035; active means well fitted inhibition curve with a large enough effect in the signal ratio in the repeat runs, not every such curve was filed as active; the % refers to the signal ratio)
Method in brief: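 Fluorescence from a beta-lactamase FRET substrate (LiveBLAzer B/G, 2 h, room temperature) measured inhibition of R1881-stimulated signaling in GeneBLAzer AR-UAS-bla HEK293 cells exposed to compound for 16 h at 37C.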

[17] = biological target: Androgen receptor (Homo sapiens) (UniProt P10275); experiment: qHTS assay to identify small molecule agonists of the androgen receptor (AR) signaling pathway (AID 743036; active means well fitted activation curve with a large enough effect in the signal ratio in the repeat runs, with a control signal flat, not every such curve was filed as active; the % refers to the signal ratio)
Method in brief: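 In this Tox21 qHTS, 2,000 HEK293 AR-bla cells per well were incubated with compounds for 16 h at 37C and 5% CO2. Fluorescence intensity was recorded 2 h after adding LiveBLAzer B/G FRET substrate at room temperature.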

[18] = biological target: Androgen receptor (Homo sapiens) (UniProt P10275); experiment: qHTS assay to identify small molecule agonists of the androgen receptor (AR) signaling pathway using the MDA cell line (AID 743040; further: nearly all actives have a fitted effect of over 20% in size)
Method in brief: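 Luminescence from ONE-Glo, read after 30 min at room temperature, reflects MMTV-driven luciferase in MDA-kb2 cells (AR- and GR-responsive). Treatment lasted 16 h at 37C, 0% CO2.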

[19] = biological target: Androgen receptor (Homo sapiens) (UniProt P10275); experiment: qHTS assay to identify small molecule antagonists of the androgen receptor (AR) signaling pathway using the MDA cell line (AID 743042; further: nearly all actives have a fitted effect of over 55% in size)
Method in brief: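 MDA-kb2 cells (human breast carcinoma, stably carrying an MMTV-luciferase reporter responsive to AR and GR) were plated at 3,000 cells/well and preincubated 5 hr at 37C, then given compound plus R1881 agonist for 16 h. ONE-Glo luminescence was read.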

Glucocorticoid receptor (Homo sapiens), sequence (P04150 whole entry, looked up): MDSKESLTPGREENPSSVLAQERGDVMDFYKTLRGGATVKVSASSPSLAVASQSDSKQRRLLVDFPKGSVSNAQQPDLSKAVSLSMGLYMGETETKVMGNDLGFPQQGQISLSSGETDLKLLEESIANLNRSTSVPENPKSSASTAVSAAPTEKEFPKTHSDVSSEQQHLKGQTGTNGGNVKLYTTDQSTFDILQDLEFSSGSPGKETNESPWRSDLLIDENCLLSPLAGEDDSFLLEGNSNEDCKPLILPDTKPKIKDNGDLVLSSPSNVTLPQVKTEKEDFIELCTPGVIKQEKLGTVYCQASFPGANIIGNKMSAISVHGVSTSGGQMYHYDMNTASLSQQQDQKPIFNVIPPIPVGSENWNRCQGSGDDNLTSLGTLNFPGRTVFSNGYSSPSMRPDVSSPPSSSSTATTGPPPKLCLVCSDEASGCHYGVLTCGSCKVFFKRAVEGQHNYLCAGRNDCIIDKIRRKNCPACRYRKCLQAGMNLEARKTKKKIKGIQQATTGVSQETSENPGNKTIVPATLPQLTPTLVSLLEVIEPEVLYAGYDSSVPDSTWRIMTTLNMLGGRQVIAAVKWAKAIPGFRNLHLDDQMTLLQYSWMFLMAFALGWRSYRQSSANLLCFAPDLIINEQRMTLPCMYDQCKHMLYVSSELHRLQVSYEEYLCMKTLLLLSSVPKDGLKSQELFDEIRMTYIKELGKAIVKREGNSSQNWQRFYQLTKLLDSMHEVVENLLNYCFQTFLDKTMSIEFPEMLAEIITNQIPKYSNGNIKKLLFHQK
Androgen receptor (Homo sapiens), sequence (P10275 whole entry, looked up): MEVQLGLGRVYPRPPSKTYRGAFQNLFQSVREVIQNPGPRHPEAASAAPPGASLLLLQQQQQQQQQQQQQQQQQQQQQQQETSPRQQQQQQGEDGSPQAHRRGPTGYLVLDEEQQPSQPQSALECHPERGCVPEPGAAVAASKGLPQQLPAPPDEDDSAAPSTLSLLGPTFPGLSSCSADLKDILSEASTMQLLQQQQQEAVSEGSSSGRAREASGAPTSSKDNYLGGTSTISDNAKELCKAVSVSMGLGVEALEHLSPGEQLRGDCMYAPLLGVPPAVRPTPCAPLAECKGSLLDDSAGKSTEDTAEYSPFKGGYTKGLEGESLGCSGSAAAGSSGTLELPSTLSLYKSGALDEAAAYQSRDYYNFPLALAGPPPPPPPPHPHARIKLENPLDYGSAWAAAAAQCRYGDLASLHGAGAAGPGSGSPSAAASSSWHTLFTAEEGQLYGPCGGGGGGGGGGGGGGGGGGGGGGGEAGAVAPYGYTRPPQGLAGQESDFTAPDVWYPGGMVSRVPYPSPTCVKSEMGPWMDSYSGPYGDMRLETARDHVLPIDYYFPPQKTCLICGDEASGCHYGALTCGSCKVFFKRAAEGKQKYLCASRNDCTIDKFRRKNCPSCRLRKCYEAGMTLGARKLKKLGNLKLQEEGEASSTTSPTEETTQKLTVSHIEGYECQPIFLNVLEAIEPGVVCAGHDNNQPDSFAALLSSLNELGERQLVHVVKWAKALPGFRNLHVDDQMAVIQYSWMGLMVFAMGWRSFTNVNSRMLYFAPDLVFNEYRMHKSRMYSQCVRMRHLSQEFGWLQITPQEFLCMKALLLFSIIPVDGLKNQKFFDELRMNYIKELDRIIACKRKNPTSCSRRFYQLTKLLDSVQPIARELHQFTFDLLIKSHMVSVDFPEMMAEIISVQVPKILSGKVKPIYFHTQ

Row | Structure (SMILES) | Potency [1] | outcome [2] | Potency [3] | Potency [4] | outcome [5] | Potency [6] | outcome [7] | Potency [8] | Potency [9] | Potency [10] | Potency [11] | Potency [12] | Potency [13] | Potency [14] | Potency [15] | Potency [16] | outcome [17] | Potency [18] | Potency [19]
1 | CC(C)=CCCC(C)CCO (centres undefined) | inactive | inactive | inactive | inactive | inactive | inactive | inactive | inactive | 61.1 µM (active) | inactive and 30.6 µM (active) | inactive and 27.3 µM (active) | inactive | inactive |  |  |  |  |  | 
2 | O=P(O)(O)O | inactive | inactive | inactive | inactive | inactive | inactive | inactive | inactive |  | inactive | inactive | inactive | inactive | inactive | inactive |  |  |  | 
3 | C=C(C)C(=O)OCCOC(=O)C(=C)C | inactive | inactive | inactive | inactive | inactive | inactive | inactive | inactive | inactive | inactive | inactive | inactive | inactive | inactive |  | inactive | inactive | inactive | inactive
4 | C/C=C/C(=O)O | inactive | inactive | inactive | inactive | inactive | inactive | inactive |  | inactive | inactive | inactive | inactive | inactive | inactive |  |  |  |  | 
5 | CCOC(=O)C(C#N)=C(c1ccccc1)c1ccccc1 | inactive | inactive | inactive | inactive | inactive | inactive | inactive | inactive |  | 26.6 µM (active) and 15.4 µM (active) | 19.3 µM (active) | inactive | inactive |  |  |  |  |  | 
6 | COC(=O)C1=C(C)NC(C)=C(C(=O)OCCN(C)Cc2ccccc2)C1c1cccc([N+](=O)[O-])c1 (centres undefined) | inactive | inactive | inactive | inactive | inactive | inactive | inactive |  | 9.44 µM (active) and 19.2 µM (active) | 11.9 µM (active) and 21.6 µM (active) | 10.6 µM (active) and 19.2 µM (active) | 48.7 µM (active) | inactive |  | 23.9 µM (active) and 43.4 µM (active) |  |  |  | 
7 | Cc1[nH]c(=O)c(C#N)cc1-c1ccncc1 | inactive | inactive | inactive | inactive | inactive | inactive | inactive | inactive |  | inactive | inactive | inactive | inactive |  |  |  |  |  | 
8 | CCC(C)OC(=O)c1ccc(O)cc1 (centres undefined) | inactive | inactive | inactive | inactive | inactive | inactive | inactive | inactive |  | inactive |  | inactive | inactive | inactive |  |  |  |  | 
9 | C[C@]12CC[C@H]3[C@@H](CCC4=CC(=O)CC[C@@]43C)[C@@H]1CC[C@@H]2C(=O)CO | inactive | inactive | inactive | inactive | inactive | inactive | inactive |  |  | 9.69 µM (active) | 8.63 µM (active) | inactive | inactive | inactive |  |  |  |  | 
10 | CC(=O)c1ccccn1 | inactive | inactive | inactive | inactive | inactive | inactive | inactive | inactive |  | inactive | inactive | inactive | inactive |  |  |  |  |  | 
11 | Clc1nc(Cl)c(Cl)c(Cl)c1Cl | inactive | inactive | inactive | inactive | inactive | inactive | inactive |  | inactive | inactive | inactive | inactive | inactive | inactive |  |  |  |  | 
12 | C=C(C)C1CC=C(C)CC1 (centres undefined) | inactive | inactive | inactive | inactive | inactive | inactive | inactive | inactive | inactive | inactive | inactive | inactive | inactive |  |  |  |  |  | 
13 | O=C1c2cccc(O)c2C(=O)c2c(O)cccc21 | inactive | inactive | inactive | inactive | inactive | inactive | inactive |  | inactive | inactive | inactive | inactive | inactive |  |  |  |  |  | 
14 | O=C(/C=C/c1ccccc1)OCc1ccccc1 | inactive | inactive | inactive | inactive | inactive | inactive | inactive | inactive |  | inactive and 38.6 µM (active) | inactive and 43.3 µM (active) | inactive | inactive | inactive | inactive |  |  |  | 
15 | c1ccc(Nc2ccccc2)cc1 | inactive | inactive | inactive | inactive | inactive | inactive | inactive | inactive |  |  | inactive | inactive | inactive |  |  |  |  |  | 
